Molecular target: ERICH1
Assay: pooled miR-30 sensor sort-seq; sequence = guide strand
Details: shRNA
Note: reference of the scale not given here.

Question: Which sensor-assay potency score (higher = more potent) does the source give for TATTGTGGTGCCATCTGTGTGC here?
Answer: The sensor-assay potency score (higher = more potent) was 0.019.

Question: TTTCATTGGTAATTGTATCATC was tested. Which sensor-assay potency score (higher = more potent) did it give?
Answer: Its sensor-assay potency score (higher = more potent) is -0.447.

Question: For TTATTTTTGCTTATTGTGGTGC, which sensor-assay potency score (higher = more potent) is on record?
Answer: Its sensor-assay potency score (higher = more potent) is 0.19.

Question: How did the sensor-assay potency score (higher = more potent) turn out when TTCATTGCTGCTGTCCTCGGGC was run?
Answer: The sensor-assay potency score (higher = more potent) was 0.0342.

Question: Which sensor-assay potency score (higher = more potent) does the source give for TTATGCTTCCTAATTCTTCTTC here?
Answer: Its sensor-assay potency score (higher = more potent) is 0.311.

Question: With TTTATTTTTGCTTATTGTGGTG as the sequence, how does the sensor-assay potency score (higher = more potent) read?
Answer: The sensor-assay potency score (higher = more potent) was -0.386.

Question: Which sensor-assay potency score (higher = more potent) does the source give for TATACATTTAACTTAACAGAAT here?
Answer: The sensor-assay potency score (higher = more potent) was -1.58.

Question: With TTAACTTAACAGAATGTCCATT as the sequence, how does the sensor-assay potency score (higher = more potent) read?
Answer: Its sensor-assay potency score (higher = more potent) is -0.597.

Molecular target: ERMAP
Assay: as above
Details: shRNA

Question: TTTCTTGACAGCTTTATGGAGT was tested. Which sensor-assay potency score (higher = more potent) did it give?
Answer: The sensor-assay potency score (higher = more potent) was 0.273.

Question: TATTGCAGTACAATGGTCTTGT was tested. Which sensor-assay potency score (higher = more potent) did it give?
Answer: The sensor-assay potency score (higher = more potent) was 0.896.

Question: TAGTAAAGAAGAGTTCACCTTG was tested. Which sensor-assay potency score (higher = more potent) did it give?
Answer: The sensor-assay potency score (higher = more potent) was 0.291.

Question: For TTGTAGAAAGAGATGACTCCTG, which sensor-assay potency score (higher = more potent) is on record?
Answer: Its sensor-assay potency score (higher = more potent) is 0.279.

Question: How did the sensor-assay potency score (higher = more potent) turn out when TTACACATCTTTGGTCCTCAGA was run?
Answer: The sensor-assay potency score (higher = more potent) was -0.674.

Question: How did the sensor-assay potency score (higher = more potent) turn out when TTCAACTTCAGTTCACTCCGGA was run?
Answer: The sensor-assay potency score (higher = more potent) was 0.912.

Question: How did the sensor-assay potency score (higher = more potent) turn out when TTTTGCTCTTCTTTGCTTCCAG was run?
Answer: Its sensor-assay potency score (higher = more potent) is 0.153.

Question: For TTTACTCAGATTTCCAACTTGG, which sensor-assay potency score (higher = more potent) is on record?
Answer: The sensor-assay potency score (higher = more potent) was 0.208.

Question: Which sensor-assay potency score (higher = more potent) does the source give for TAGTTCTGAACAAATGACTAGA here?
Answer: Its sensor-assay potency score (higher = more potent) is -0.0154.

Question: How did the sensor-assay potency score (higher = more potent) turn out when TCTCTCACTAGCACCGTCCTCC was run?
Answer: Its sensor-assay potency score (higher = more potent) is 0.0369.

Question: TCAGACATCGGTAAGACCCTTG was tested. Which sensor-assay potency score (higher = more potent) did it give?
Answer: The sensor-assay potency score (higher = more potent) was 0.421.

Question: With TTTGCTCTTCTTTGCTTCCAGA as the sequence, how does the sensor-assay potency score (higher = more potent) read?
Answer: Its sensor-assay potency score (higher = more potent) is -0.875.

Molecular target: ESPNL
Assay: as above
Details: shRNA

Question: With TGCCACAACAGAACAGTCCCGC as the sequence, how does the sensor-assay potency score (higher = more potent) read?
Answer: Its sensor-assay potency score (higher = more potent) is 0.291.

Question: How did the sensor-assay potency score (higher = more potent) turn out when TGAGTCTGTGAGTACCTCCAGG was run?
Answer: The sensor-assay potency score (higher = more potent) was -0.966.

Question: For TTCAGCAGCAGGGACAGGCTGC, which sensor-assay potency score (higher = more potent) is on record?
Answer: Its sensor-assay potency score (higher = more potent) is -0.751.

Question: With TCCTCTTCTTCCATCCTCCAGG as the sequence, how does the sensor-assay potency score (higher = more potent) read?
Answer: Its sensor-assay potency score (higher = more potent) is -1.74.

Question: For TACATCTTCTTGAGTGTCCGTC, which sensor-assay potency score (higher = more potent) is on record?
Answer: Its sensor-assay potency score (higher = more potent) is 0.148.

Question: Which sensor-assay potency score (higher = more potent) does the source give for TTTTACATCTTCTTGAGTGTCC here?
Answer: The sensor-assay potency score (higher = more potent) was 0.799.

Question: With TTACATCTTCTTGAGTGTCCGT as the sequence, how does the sensor-assay potency score (higher = more potent) read?
Answer: The sensor-assay potency score (higher = more potent) was 0.428.

Question: With TGCACCAAGAACTTGACGCAGT as the sequence, how does the sensor-assay potency score (higher = more potent) read?
Answer: Its sensor-assay potency score (higher = more potent) is -1.02.

Question: Which sensor-assay potency score (higher = more potent) does the source give for TCGGTGAATGTGACCAGCCAGA here?
Answer: Its sensor-assay potency score (higher = more potent) is -1.22.

Question: TAGCAAACACATGTTCAGCTTC was tested. Which sensor-assay potency score (higher = more potent) did it give?
Answer: Its sensor-assay potency score (higher = more potent) is 0.322.

Question: TTTATTTAGCAAACACATGTTC was tested. Which sensor-assay potency score (higher = more potent) did it give?
Answer: Its sensor-assay potency score (higher = more potent) is -0.167.

Question: For TTATTTAGCAAACACATGTTCA, which sensor-assay potency score (higher = more potent) is on record?
Answer: Its sensor-assay potency score (higher = more potent) is -0.54.

Molecular target: ESR2
Assay: as above
Details: shRNA

Question: TAATCGCTGCAGACAGCGCAGA was tested. Which sensor-assay potency score (higher = more potent) did it give?
Answer: Its sensor-assay potency score (higher = more potent) is -1.17.

Question: Which sensor-assay potency score (higher = more potent) does the source give for TTCCAAGTTAGTGACATTGCTG here?
Answer: The sensor-assay potency score (higher = more potent) was -0.291.

Question: TTATCGATTGTACACTGATTTG was tested. Which sensor-assay potency score (higher = more potent) did it give?
Answer: The sensor-assay potency score (higher = more potent) was -1.64.

Question: With TCCAAGTTAGTGACATTGCTGG as the sequence, how does the sensor-assay potency score (higher = more potent) read?
Answer: Its sensor-assay potency score (higher = more potent) is 0.101.

Question: How did the sensor-assay potency score (higher = more potent) turn out when TTTTTATCGATTGTACACTGAT was run?
Answer: The sensor-assay potency score (higher = more potent) was -0.36.

Question: With TACCCACATCTCTCTCTCCGGG as the sequence, how does the sensor-assay potency score (higher = more potent) read?
Answer: The sensor-assay potency score (higher = more potent) was -0.444.

Question: With TTTAACTCTCGAAACCTTGAAG as the sequence, how does the sensor-assay potency score (higher = more potent) read?
Answer: The sensor-assay potency score (higher = more potent) was -0.511.

Question: With ATCATGTGTACCAACTCCTTGT as the sequence, how does the sensor-assay potency score (higher = more potent) read?
Answer: Its sensor-assay potency score (higher = more potent) is -0.273.
